From the OligoGym collection

target: CPEB3; test: pooled miR-30 sensor sort-seq; sequence = guide strand; settings: shRNA
Note: reference of the scale not given here.

Row | Sequence | sensor-assay potency score (higher = more potent)
1 | TTCCATCTGCATCTTGTCCGGG | 0.148
2 | TATAACATTAACAACTTGGGGG | 0.19
3 | TTGCAGGTCAGAACACCTCTGT | 0.0399
4 | TTTGAAAACAAACTATAGCTTG | -0.549
5 | TTTAATTGATATCCTAGCCTGA | 0.351
6 | TAGAGTAGCGTTCTACTCGTTC | -0.216
7 | TTTTGCTACATCTGCCACCTAC | -0.378
8 | TTGAAGAATATCCTACACCTAG | -0.344
9 | TAGTCTTGCAATCATTGTGTGT | -0.635
10 | TAATATAACATTAACAACTTGG | 0.134
11 | TTTATTGCATGCAGCAACCTGA | -0.657
12 | TTGAAAACAAACTATAGCTTGA | 0.15

target: CPNE5; test: as above; settings: shRNA

Row | Sequence | sensor-assay potency score (higher = more potent)
13 | TTCTTCATGACCTCGGTCTTGT | 0.503
14 | TTCTTCATTTTCTTTTTCGGGT | -0.414
15 | TTGCATCGTACTGAGTTCGAGA | -0.62
16 | TTGGTCAGGGATCTCTGCCAGC | -1.14
